# Source: PubChem BioAssay (NCATS)
# Records with an inconclusive call do not appear. A call without a number means that no potency is given here. Activity calls are given as the source filed them. The call rests on the fitted dose curve; in most records, active means well fitted cell-killing curve with a large enough effect; inconclusive means small, poorly fitted or top-dose-only effect, or effect the other way; inactive means flat fitted curve, though single readings scatter.
# Test system: CAOV3
# Test: Primary qHTS to identify gynecologic anti-cancer compounds using libraries of approved drugs and bioactive compounds (AID 1345084); further: nearly all actives have a fitted effect of over 55% in size
# Settings: Gynecologic cancer cell panel viability, ATPlite luminescence, 48 h; series mostly up to 57.5 µM
# Outline: (§1)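 Luminescence from the ATPlite ATP-monitoring reagent indicates viable cell number; lower signal means cytotoxicity. Cells received compound 16 h after seeding and were exposed for 48 h across five concentrations.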
Compound,Potency,"activity change, negative = cytotoxicity"
CC(C)CC(=O)n1cc(C(N)=O)c(=O)cc1C(O)c1ccccc1 (stereo not given),inactive,
CC(C)C(C#N)O[C@@H]1O[C@H](CO[C@@H]2OC[C@](O)(CO)[C@H]2O)[C@@H](O)[C@H](O)[C@H]1O (stereo not given in full),inactive,
COc1ccc(/C=C/C(=O)O[C@H]2[C@@H]3C=CO[C@@H](O[C@@H]4O[C@H](CO)[C@@H](O)[C@H](O)[C@H]4O)[C@@H]3[C@@]3(CO)O[C@@H]23)cc1O,inactive,
C=C1CC23CC1(O)CCC2C1=CC2OC(=O)C(C)(C2O)C1C3C(=O)O (stereo not given),inactive,
COc1cc(/C=C/C(=O)OC[C@H]2O[C@H](O[C@]3(CO)O[C@H](CO)[C@@H](O)[C@@H]3O)[C@H](O)[C@@H](O)[C@@H]2O)cc(OC)c1O,inactive,
C(#Cc1cccc(CN2CCOCC2)c1)CCN1CCCCC1,inactive,
COc1cc(C)c(C(=O)O[C@H]2[C@@H](O)[C@H](n3ccc(=O)[nH]c3=O)O[C@@H]2CO)c(OC)c1,inactive,
C[C@@]12C[C@]3(O)O[C@H](O1)[C@]1(COC(=O)c4ccccc4)[C@H]3C[C@@]12O[C@@H]1O[C@H](COC(=O)c2ccccc2)[C@@H](O)[C@H](O)[C@H]1O,inactive,
C[C@@H]1O[C@@H](O[C@H]2[C@H](O)[C@@H](C(=O)O)O[C@@H](O[C@H]3CC[C@@]4(C)C(CC[C@]5(C)C4CC=C4C6CC(C)(C)CC[C@]6(C(=O)O)CC[C@]45C)C3(C)C)[C@@H]2O[C@@H]2O[C@H](CO)[C@@H](O)[C@H](O)[C@H]2O)[C@H](O)[C@H](O)[C@H]1O (stereo not given in full),,1.71% [at 11.6 µM] (inactive)
CC(=O)N1CCN(NC(=O)c2ccc(F)cc2)CC1,inactive,

# Test system: CASKI
# Test: as above
# Settings: Gynecologic cancer cell panel viability, ATPlite luminescence, 48 h; series mostly up to 57.5 µM
# Outline: as §1
Compound,Potency,"activity change, negative = cytotoxicity"
C[C@]12CCC[C@](C)(C(=O)O)C1CCC13C=C(CO)C(CCC12)C3 (stereo not given in full),inactive,
O=C(c1ccc(C#Cc2cccc(F)c2)cn1)N1CC2CC2C1 (stereo not given),inactive,
C[C@H]1[C@H](C)CC[C@]2(C(=O)O)CC[C@]3(C)C(=CC[C@@H]4[C@@]5(C)C[C@@H](O)[C@H](O)[C@@](C)(CO)[C@@H]5CC[C@]43C)[C@H]12,inactive,
C/C=C/C=C/C(CC(=O)O)Nc1ccc(C=O)cc1 (stereo not given),inactive,
C[C@@H]1O[C@@H](O[C@H]2[C@H](OC(=O)[C@]34CCC(C)(C)C[C@H]3C3=CCC5[C@@]6(C)C[C@H](O)[C@H](O[C@@H]7O[C@H](CO)[C@@H](O[C@@H]8O[C@H](CO)[C@@H](O)[C@H](O)[C@H]8O)[C@H](O)[C@H]7O)[C@@](C)(CO)C6[C@H](O)C[C@@]5(C)[C@]3(C)C[C@H]4O)OC[C@H](O)[C@@H]2O)[C@H](O)[C@H](O)[C@H]1O[C@@H]1OC[C@@H](O)[C@H](O[C@@H]2OC[C@](O)(CO)[C@H]2O)[C@H]1O (stereo not given in full),,12.9% [at 6.55 µM] (inactive)
CC(C)(O)c1ccc2c(c1)C(=O)CC1[C@](C)(CO)CCC[C@]21C (stereo not given in full),inactive,
CC(=O)C1CCC2(C)C3=C(CCC12C)C1(C)CCC(=O)C(C)(C)C1CC3 (stereo not given),inactive,
C[C@@H]1C/C=C/C=C\C=C\C=C\[C@H](O[C@@H]2O[C@H](C)[C@@H](O)[C@H](N)[C@@H]2O)C[C@@H]2O[C@](O)(C[C@@H](O)C[C@H]3O[C@@H]3/C=C/C(=O)O1)C[C@H](O)[C@H]2C(=O)O,inactive,
COC(=O)C[C@@H]1C(C(=O)O)=CO[C@@H](O[C@@H]2O[C@H](CO)[C@@H](O)[C@H](O)[C@H]2O)/C1=C\COC(=O)/C=C\c1ccccc1,inactive,
CC1CCC2C(C(=O)O)=CC3C(O)C(C)(C)CC123 (stereo not given),inactive,
CC(C)(O)/C=C1/C(=O)C(C)(C)C(=O)C(C)(C)C1(O)O[C@@H]1O[C@H](COC(=O)c2cc(O)c(O)c(O)c2)[C@@H](O)[C@H](O)[C@H]1O (stereo not given in full),inactive,
Cc1cc(O)c(C(C)C)cc1O[C@@H]1O[C@H](CO)[C@@H](O)[C@H](O)[C@H]1O,inactive,
O=C1CC(c2ccc([N+](=O)[O-])cc2)=NN1c1ccccc1,inactive,
C=C1[C@H]2[C@H](O[C@@H]3O[C@H](COC(=O)/C=C/c4cc(OC)c(O)c(OC)c4)[C@@H](O)[C@H](O)[C@H]3O)OC=C(C(=O)O)[C@H]2C[C@@H]1O,inactive,
C/C=C(\C)C(=O)OC[C@H]1O[C@H](O[C@H]2O[C@H](CO)[C@@H](OC(=O)/C(C)=C/C)[C@H](O)[C@H]2O[C@@H]2O[C@H](CO)[C@@H](O)[C@H](O)[C@H]2O)[C@H](O[C@@H]2O[C@H](CO)[C@@H](O)[C@H](O)[C@H]2O)[C@@H](O)[C@@H]1O,,6.41% [at 11.6 µM] (inactive)
